# Measurements as given in PubChem BioAssay (EPA / NIEHS).
# Results filed as inconclusive are left out. The source made the active and inactive calls. The calls were made as follows, unless noted: active = hit-call score of the fitted dose curve at least 0.9, where 1 is the maximum; inconclusive = response in the unintended direction; inactive = score below 0.9.
# Legend:
# [1] = molecular target: Nucleoli Translocation, AR (gene 367) (UniProt P10275); experiment: UPITT_HCI_U2OS_AR_TIF2_Nucleoli_Antagonist: University of Pittsburgh U2OS Androgen Receptor-Transcriptional Intermediary Factor 2 (AR-TIF2) Antagonism High Content Imaging Assay for Nucleoli Translocation (AID 2283997)
# Nucleoli Translocation, AR (gene 367), sequence (P10275 whole entry, looked up): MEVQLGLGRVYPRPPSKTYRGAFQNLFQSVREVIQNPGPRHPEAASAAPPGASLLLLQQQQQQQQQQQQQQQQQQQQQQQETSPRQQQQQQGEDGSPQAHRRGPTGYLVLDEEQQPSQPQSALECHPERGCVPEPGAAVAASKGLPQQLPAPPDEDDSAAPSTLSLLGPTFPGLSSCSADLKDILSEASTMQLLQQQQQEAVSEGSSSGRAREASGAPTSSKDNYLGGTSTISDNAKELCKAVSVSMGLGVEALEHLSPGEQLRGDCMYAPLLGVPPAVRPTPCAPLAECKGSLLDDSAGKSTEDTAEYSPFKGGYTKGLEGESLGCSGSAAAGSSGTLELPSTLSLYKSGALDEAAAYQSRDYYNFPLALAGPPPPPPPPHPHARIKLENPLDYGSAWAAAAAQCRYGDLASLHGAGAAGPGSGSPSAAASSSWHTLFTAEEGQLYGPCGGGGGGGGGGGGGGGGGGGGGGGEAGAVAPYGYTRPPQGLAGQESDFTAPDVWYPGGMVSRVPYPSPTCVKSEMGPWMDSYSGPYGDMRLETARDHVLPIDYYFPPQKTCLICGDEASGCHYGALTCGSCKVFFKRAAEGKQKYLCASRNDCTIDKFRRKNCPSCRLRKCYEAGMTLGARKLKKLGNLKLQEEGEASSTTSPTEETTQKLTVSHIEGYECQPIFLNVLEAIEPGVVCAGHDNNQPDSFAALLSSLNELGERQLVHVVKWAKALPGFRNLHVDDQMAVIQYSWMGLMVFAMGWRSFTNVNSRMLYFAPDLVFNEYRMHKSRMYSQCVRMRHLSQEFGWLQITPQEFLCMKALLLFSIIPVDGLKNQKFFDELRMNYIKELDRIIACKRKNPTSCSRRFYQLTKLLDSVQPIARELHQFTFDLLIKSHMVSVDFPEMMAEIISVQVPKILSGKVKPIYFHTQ
# How it was run: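 U2OS cells co-expressing red-fluorescent-tagged human AR and green-fluorescent-tagged TIF2, imaged by high-content microscopy for nucleolar red fluorescence. Antagonist mode against DHT; primary screen at 20 uM final (0.2% DMSO).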
# [2] = molecular target: Nucleoli Translocation, AR (gene 367) (UniProt P10275); experiment: UPITT_HCI_U2OS_AR_TIF2_Nucleoli_Agonist: University of Pittsburgh U2OS Androgen Receptor-Transcriptional Intermediary Factor 2 (AR-TIF2) Agonism High Content Imaging Assay for Nucleoli Translocation (AID 2283998)
# How it was run: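 Nucleolar translocation of AR-RFP, with TIF2-GFP coexpressed in human osteosarcoma U2OS, imaged by high-content fluorescence. Compounds tested singly at 20 uM final, confirmed in triplicate, then titrated 0.195–50 uM final; gain-of-signal relative to DMSO.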
# THRA (gene 7067) = THRA (gene 7067) (UniProt P10827); experiment: TOX21_TRA_COA_Agonist_Followup_ratio: Tox21 Thyroid Hormone Receptor alpha Agonism through Coactivator Recruitment Follow-Up Assay, Ratio (AID 2283948; active = hit-call score of the fitted dose curve at least 0.9, where 1 is the maximum; inactive = score below 0.9)
# THRA (gene 7067), sequence (P10827 whole entry, looked up): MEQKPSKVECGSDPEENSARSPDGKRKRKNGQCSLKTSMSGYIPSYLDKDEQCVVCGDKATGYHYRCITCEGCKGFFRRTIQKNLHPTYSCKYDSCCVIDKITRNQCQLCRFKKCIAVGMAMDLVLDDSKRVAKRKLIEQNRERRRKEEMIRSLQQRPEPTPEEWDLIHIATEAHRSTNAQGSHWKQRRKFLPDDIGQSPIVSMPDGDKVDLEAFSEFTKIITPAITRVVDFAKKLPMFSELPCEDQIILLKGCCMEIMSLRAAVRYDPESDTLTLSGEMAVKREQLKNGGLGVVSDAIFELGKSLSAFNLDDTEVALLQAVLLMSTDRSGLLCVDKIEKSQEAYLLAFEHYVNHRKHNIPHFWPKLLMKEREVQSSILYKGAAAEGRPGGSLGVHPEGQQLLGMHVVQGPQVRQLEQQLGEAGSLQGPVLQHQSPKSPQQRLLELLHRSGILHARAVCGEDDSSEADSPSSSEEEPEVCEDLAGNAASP
# Excerpt: TOX21_TRa_COA_Agonist_Followup is a secondary assay for specificity for the TOX21_TR_GH3_LUC_Agonist assay. The LanthaScreen TR-FRET TR coactivator assay kits were used to determine TR activity in a cell-free functional assay. A time-resolved fluorescence resonance energy transfer (TR-FRET) signal was indicative of coactivator (SRC-2) recruitment.TOX21_TRA_COA_Agonist_Followup_ratio is assay component calculated in the TOX21_TRA_COA_Agonist_Followup assay. The TR-FRET ratio of acceptor emission (ch2) to donor emission (ch1) is indicative of the resonance energy transfer to the fluorescein tag on the coactivator peptide following recruitment to the receptor.Data from the assay component TOX21_TRA_COA_Agonist_Followup_ratio was analyzed into 1 assay endpoint. This assay endpoint, TOX21_TRA_COA_Agonist_Followup_ratio, was analyzed in the positive analysis fitting direction relative to DMSO as the negative control and baseline of activity. Using a type of inducible reporter, gain-of-signal activity can be used to understand changes in the reporter gene as they relate to the gene THRA. Furthermore, this assay endpoint can be referred to as a primary readout, because this assay has produced multiple assay endpoints and this ratio serves a reporter gene function to understand target activity. To generalize the intended target to other relatable targets, this assay endpoint is annotated to the nuclear receptor intended target family, where the subfamily is non-steroidal.
# Cell Media Required: Growth (90% DMEM/F-12, 10% Fetal Bovine Calf Serum, 100U/ml Penicillin, 100 ug/ml Streptomycin), Assay (10ng/mL sodium selenite, 10 ug/mL humanapo-transferrin, 10 uM ethanolamine, 10 ug/mL insulin, 500 ug/mL bovine serum albumin (BSA))Assay Protocol: 4 uL mixture of the receptor LBDs expressed as glutathione S-transferase (GST) fusion proteins (2.5 nM for TRa and 5.0 nM for TRb) and BSA (0.10%; Sigma-Aldrich) were incubated with 23 nL of control or test compound. A time-resolved fluorescence resonance energy transfer(TR-FRET) signal was indicative of coactivator recruitment using a 2 uL mixture of fluoresce in-labeled SRC-2 peptide (200 nM) and terbium-labeled anti-GST antibody (2nM), which transferred resonance energy to the fluorescein tag on the coactivator peptide following recruitment to the receptor. Fluorescence emission ratios (520:495 nm) were collected by an Envision plate reader (excitation at 340 nm and emissions at 495 and 520 nm), and the measured values were normalized to 0% activity using DMSO-only wells and 100 activity using T3 control wells.
# THRB (gene 7068) [3] = molecular target: THRB (gene 7068) (UniProt P10828); experiment: TOX21_TRB_BLA_Agonist_Followup_ratio: Tox21 Thyroid Hormone Receptor beta Agonism Beta-lactamase (BLA) Follow-Up Assay, Ratio (AID 2283954)
# THRB (gene 7068), sequence (P10828 whole entry, looked up, the tested form may be a part): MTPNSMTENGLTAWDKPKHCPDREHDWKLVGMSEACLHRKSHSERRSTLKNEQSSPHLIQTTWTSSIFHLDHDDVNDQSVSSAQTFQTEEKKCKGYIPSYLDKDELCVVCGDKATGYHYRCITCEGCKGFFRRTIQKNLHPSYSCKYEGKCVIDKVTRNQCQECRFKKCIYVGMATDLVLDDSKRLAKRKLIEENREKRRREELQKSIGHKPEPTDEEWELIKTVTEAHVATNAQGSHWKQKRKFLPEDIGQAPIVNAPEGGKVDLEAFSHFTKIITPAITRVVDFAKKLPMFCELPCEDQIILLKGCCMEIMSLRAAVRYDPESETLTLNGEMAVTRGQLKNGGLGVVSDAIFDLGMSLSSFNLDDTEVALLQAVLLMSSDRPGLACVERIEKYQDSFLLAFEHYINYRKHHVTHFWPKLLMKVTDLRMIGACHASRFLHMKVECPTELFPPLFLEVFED
# How it was run: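 Human TRβ LBD–GAL4 DBD fusion in GeneBLAzer UAS-bla HEK293T cells; 11 concentrations in triplicate, 18 h at 37°C/5% CO2, T3 as agonist control. CCF4-AM substrate 2 h at room temperature; 460:530 nm ratio fitted for gain of signal versus DMSO.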
# [4] = TOX21_TRB_BLA_Agonist_Followup_viability: Viability Assessment in the Tox21 Thyroid Hormone Receptor beta Agonism Beta-lactamase (BLA) Follow-Up Assay (AID 2283956)
# How it was run: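 TRb-bla HEK293T cells (GAL4-DBD/human TRb LBD) in 2% charcoal-stripped FBS medium were exposed 18 h at 37C to 11 concentrations in triplicate. CellTiter-Glo ATP luminescence was read after 30 min at room temperature, with bidirectional fitting against DMSO.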
# THRB (gene 7068) [5] = molecular target: THRB (gene 7068) (UniProt P10828); experiment: TOX21_TRB_COA_Agonist_Followup_ratio: Tox21 Thyroid Hormone Receptor beta Agonism through Coactivator Recruitment Follow-Up Assay, Ratio (AID 2283963; active = hit-call score of the fitted dose curve at least 0.9, where 1 is the maximum; inactive = score below 0.9)
# How it was run: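 Agonism is measured as coactivator recruitment in a purified-protein TR-FRET format, using GST-TRβ LBD at 5.0 nM, fluorescein-SRC-2 peptide at 200 nM and Tb-labeled anti-GST antibody at 2 nM. Values are 520:495 nm ratios relative to DMSO (0%) and T3 (100%).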
# [6] = molecular target: Retinoic acid receptor RXR-alpha (Homo sapiens) (UniProt P19793); experiment: TOX21_TR_RXR_BLA_Agonist_Followup_ratio: Tox21 Thyroid Hormone Receptor beta Retinoid X Receptor alpha (RXRa) Agonism Beta-lactamase (BLA) Follow-Up Assay, Ratio (AID 2283968)
# Retinoic acid receptor RXR-alpha (Homo sapiens), sequence (P19793 whole entry, looked up, the tested form may be a part): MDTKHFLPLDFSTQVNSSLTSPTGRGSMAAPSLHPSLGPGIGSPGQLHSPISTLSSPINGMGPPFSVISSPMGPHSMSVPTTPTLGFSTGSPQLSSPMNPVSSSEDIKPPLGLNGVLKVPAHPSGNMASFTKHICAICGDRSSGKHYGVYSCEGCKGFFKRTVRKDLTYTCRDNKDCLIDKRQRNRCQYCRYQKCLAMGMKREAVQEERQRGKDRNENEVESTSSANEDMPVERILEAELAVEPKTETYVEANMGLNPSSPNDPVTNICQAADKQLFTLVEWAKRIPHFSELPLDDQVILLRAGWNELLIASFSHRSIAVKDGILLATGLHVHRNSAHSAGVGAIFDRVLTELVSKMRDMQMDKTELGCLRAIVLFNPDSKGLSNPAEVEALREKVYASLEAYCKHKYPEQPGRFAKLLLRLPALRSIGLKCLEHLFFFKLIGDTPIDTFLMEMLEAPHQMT
# How it was run: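 RXRa-UAS-bla HEK293T cells (GAL4 beta-lactamase reporter) were treated with compounds at 11 concentrations in triplicate for 16 h at 37C/5% CO2, then loaded with CCF4-AM substrate for 2 h at room temperature; activity is the 460:530 nm ratio versus DMSO baseline.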
# [7] = TOX21_TR_RXR_BLA_Agonist_Followup_viability: Viability Assessment in the Tox21 Thyroid Hormone Receptor beta Retinoid X Receptor alpha (RXRa) Agonism Beta-lactamase (BLA) Follow-Up Assay (AID 2283970)
# How it was run: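 RXRa-UAS-bla HEK293T cells seeded at 2,500/well in phenol red-free DMEM with 2% charcoal-stripped FBS, exposed to compound 16h at 37C/5% CO2 in qHTS. Viability read by CellTiter-Glo ATP luminescence; bidirectional fitting against DMSO baseline, signal loss indicating cytotoxicity.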
# DIO1 (gene 1733) = experiment: CCTE_GLTED_hDIO1: CCTE's human Deiodinase 1 (DIO1) Inhibition Assay, Great Lakes Toxicology and Ecology Division (GLTED) Lab (AID 2283987);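 also: isolated human DIO1 enzyme in a cell-free setup rather than cells; enzyme activity read as free iodide liberated from substrate via Sandell-Kolthoff colorimetry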
# How it was run: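 Inhibition read as reduced iodide release: after 3 h of human DIO1 with chemical, free iodide is quantified colorimetrically (Sandell-Kolthoff cerium/arsenic reaction). Triplicate plates, DMSO baseline.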
# [8] = TOX21_PR_LUC_Followup_Agonist_viability: Viability Assessment in the Tox21 HEK293 Progesterone Receptor (PR) Agonism Luciferase Follow-Up Assay (AID 2283941);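 also: loss of signal means cytotoxicity so actives lower viability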
# How it was run: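 HEK293-PR-A-luc cells, pre-cultured 5 days in 10% charcoal-stripped FBS, were seeded at 3,000 cells/well, rested 5 h at 37C, then given compound in DMSO for 16 h at 37C. Cellular ATP was read by CellTiter-Glo luminescence; signal loss indicates cytotoxicity.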
smiles,measurement,setting,value
O=S1OC[C@@H]2[C@H](CO1)[C@]1(Cl)C(Cl)=C(Cl)[C@@]2(Cl)C1(Cl)Cl (stereo partly drawn),AC50,[1],32.2 µM (active)
O=C(N[C@H]1CN2CCC1CC2)c1ccc2c(c1)OCCO2,outcome,[1],inactive
same,outcome,[2],inactive
O=C(O)COc1cc(Cl)c(Cl)cc1Cl,outcome,[1],inactive
C=CC(=O)[O][Sn]([CH2]CCC)([CH2]CCC)[CH2]CCC,outcome,THRA (gene 7067),inactive
same,outcome,THRB (gene 7068) [3],inactive
same,outcome,[4],inactive
same,outcome,THRB (gene 7068) [5],inactive
same,AC50,[6],0.137 µM (active)
same,AC50,[7],9.68 µM (active)
O=[N+]([O-])c1ccc(Cl)c([N+](=O)[O-])c1,AC50,DIO1 (gene 1733),92.7 µM (active)
same,AC50,[1],1.9 µM (active)
same,AC50,[2],3.34 µM (active)
CCC[CH2][Sn]([CH2]CCC)([CH2]CCC)[CH2]CCC,outcome,THRA (gene 7067),inactive
same,outcome,THRB (gene 7068) [3],inactive
same,outcome,[4],inactive
same,outcome,THRB (gene 7068) [5],inactive
same,AC50,[6],5.08 µM (active)
same,outcome,[7],inactive
CNC(=O)O/N=C/C(C)(C)S(C)(=O)=O,outcome,[1],inactive
same,outcome,[2],inactive
Cc1ccccc1OP(=O)(Oc1ccccc1C)Oc1ccccc1C,outcome,[8],inactive
CC(C)CC(C)(c1ccc(O)cc1)c1ccc(O)cc1,outcome,[8],inactive
CCOP(=S)(OCC)OP(=S)(OCC)OCC,AC50,[1],72.1 µM (active)
same,outcome,[2],inactive
O=[N+]([O-])c1ccc(Nc2ccccc2)cc1,outcome,[8],inactive
O=C(CCl)Nc1ccccc1,AC50,DIO1 (gene 1733),21.1 µM (active)
same,AC50,[1],29 µM (active)
same,outcome,[2],inactive
CC(C)(C1CCC(O)CC1)C1CCC(O)CC1 (stereo not drawn),outcome,[8],inactive
CC(=Cc1ccccc1)[N+](=O)[O-],AC50,[1],0.585 µM (active)
same,outcome,[2],inactive
CCCCCCCCCCCCc1cccc(S(=O)(=O)O)c1,AC50,DIO1 (gene 1733),129 µM (active)
COCCl,outcome,[1],inactive
same,outcome,[2],inactive
CN(C)c1ccc(N=O)cc1,outcome,THRA (gene 7067),inactive
same,outcome,[4],inactive
same,outcome,THRB (gene 7068) [5],inactive
same,AC50,[7],49.6 µM (active)
O=S1(=O)OC(c2cc(Br)c(O)c(Br)c2)(c2cc(Br)c(O)c(Br)c2)c2ccccc21,AC50,DIO1 (gene 1733),58.8 µM (active)
same,outcome,[1],inactive
Cc1cc(Cl)ccc1OCCCC(=O)O,outcome,[2],inactive
C=CC(Cl)CCl (stereo not drawn),outcome,[1],inactive
CC(C)N(C(=O)CCl)c1ccccc1,AC50,DIO1 (gene 1733),43.5 µM (active)
same,AC50,[1],16 µM (active)
same,outcome,[2],inactive
OC(c1ccc(Cl)cc1)(c1ccc(Cl)cc1)c1cccnc1,outcome,[8],inactive
O=C1c2ccccc2C(=O)C1C(=O)C(c1ccccc1)c1ccc(Cl)cc1 (stereo not drawn),AC50,DIO1 (gene 1733),19.8 µM (active)
same,AC50,[1],50 µM (active)
same,outcome,[2],inactive
O=C(Cl)OCCOCCOC(=O)Cl,outcome,THRA (gene 7067),inactive
same,outcome,THRB (gene 7068) [3],inactive
same,outcome,[4],inactive
same,outcome,THRB (gene 7068) [5],inactive
same,outcome,[6],inactive
CC1(C)COP(Oc2ccccc2)OC1,outcome,THRA (gene 7067),inactive
same,outcome,[4],inactive
same,outcome,THRB (gene 7068) [5],inactive
same,outcome,[6],inactive
same,outcome,[7],inactive
N#CCC#N,outcome,[1],inactive
CCOP(=S)(OCC)Oc1ccc(Cl)cc1Cl,outcome,[8],inactive
OC(Cc1ccccc1Cl)(Cn1[nH]cnc1=S)C1(Cl)CC1 (stereo not drawn),outcome,[1],inactive
same,outcome,[2],inactive
O=C(NC(=O)c1c(F)cccc1F)Nc1cc(Cl)c(OC(F)(F)C(F)C(F)(F)F)cc1Cl (stereo not drawn),outcome,[1],inactive
same,outcome,[2],inactive
Nc1ccc(-c2ccccc2)cc1,outcome,[8],inactive
c1csc(-c2ccc(-c3cccs3)s2)c1,outcome,THRA (gene 7067),inactive
same,outcome,THRB (gene 7068) [3],inactive
same,outcome,[4],inactive
same,outcome,THRB (gene 7068) [5],inactive
same,outcome,[7],inactive
O=S(=O)(Oc1ccc(Cl)cc1)c1ccc(Cl)cc1,outcome,[8],inactive
